Values joined by “and” are separate entries in the source; they are usually repeats but may differ in a detail not shown here. Equal entries are not always repeated. Screen size: about 5,500 compounds; about 2,000 (36%) were called active. Inconclusive results (about 18%) are left out. No stated cut-off is given here; in the data, active means normalized growth mostly below about 0.91 (no sharp cut-off); inconclusive means no clear call, values can overlap the other calls; inactive means mostly above about 0.92. Some of the results follow.
Assay: chemical genetic growth profiling, strain panel (AID 1159580);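 further: tested at 20 µM; growth read once vehicle control cultures reached saturation at 30 °C; 1 = growth at the plate median or of vehicle wells; lower values mean less growth of the strain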
Settings: S. cerevisiae deletion strains, growth OD

Measured: normalized growth

ClC1C(Cl)C(Cl)C(Cl)C(Cl)C1Cl (stereo unspecified)
inactive: locus YAL013W, strain DEP1, active compounds read low 0.981 | locus YAL021C, strain ccr4, active compounds read low 0.997 | locus YAL026C, strain drs2, active compounds read low 0.988 | locus YAL030W, strain snc1, active compounds read low 0.98 | locus YBL061C, strain skt5, active compounds read low 0.965 | locus YBR021W, strain FUR4, active compounds read low 0.985 | locus YBR023C, strain chs3, active compounds read low 0.965 | locus YBR171W, strain sec66, active compounds read low 0.956 | locus YBR229C, strain ROT2, active compounds read low 0.962 | locus YBR231C, strain swc5, active compounds read low 0.913 | locus YBR279W, strain paf1, active compounds read low 0.971 | locus YCL011C, strain gbp2, active compounds read low 0.931 | locus YCL069W, strain vba3, active compounds read low 0.986 | locus YCR088W, strain abp1, active compounds read low 0.965 | locus YDL005C, strain med2, active compounds read low 1.01 | locus YDL035C, strain GPR1, active compounds read low 0.976 | locus YDL040C, strain nat1, active compounds read low 0.986 | locus YDL074C, strain BRE1, active compounds read low 0.939 | locus YDL101C, strain DUN1, active compounds read low 0.964 | locus YDL134C, strain PPH21, active compounds read low 0.963 | locus YDL185W, strain tfp1, active compounds read low 0.926 | locus YDL192W, strain arf1, active compounds read low 0.942 | locus YDR001C, strain nth1, active compounds read low 0.964 | locus YDR069C, strain doa4, active compounds read low 0.989 | locus YDR101C, strain arx1, active compounds read low 0.956 | locus YDR150W, strain NUM1, active compounds read low 0.942 | locus YDR162C, strain NBP2, active compounds read low 0.969 | locus YDR195W, strain ref2 1.07 | locus YDR297W, strain sur2, active compounds read low 0.97 | locus YDR318W, strain mcm21, active compounds read low 0.926 | locus YDR334W, strain swr1, active compounds read low 0.976 | locus YDR335W, strain msn5, active compounds read low 1 | locus YDR388W, active compounds read low 0.935 | locus YDR502C, strain sam2, active compounds read low 0.937 | locus YEL003W, strain gim4, active compounds read low 0.982 | locus YEL037C, strain rad23, active compounds read low 0.973 | locus YEL061C, strain CIN8 (second series), active compounds read low 0.99 | locus YEL061C, strain CIN8, active compounds read low 0.953 | locus YER015W, strain faa2, active compounds read low 0.982 | locus YER016W, strain bim1, active compounds read low 0.98 | locus YER110C, active compounds read low 0.935 | locus YER111C, strain swi4, active compounds read low 0.933 | locus YER155C, strain BEM2, active compounds read low 0.959 | locus YFR010W, strain ubp6, active compounds read low 0.983 | locus YGL078C, strain dbp3, active compounds read low 0.933 | locus YGL086W, strain mad1, active compounds read low 0.933 | locus YGL167C, strain pmr1, active compounds read low 0.974 | locus YGL173C, strain kem1, active compounds read low 0.96 | locus YGL227W, strain vid30, active compounds read low 0.954 | locus YGL248W, strain PDE1, active compounds read low 0.954 | locus YGL253W, strain hxk2, active compounds read low 0.976 | locus YGR078C, strain PAC10, active compounds read low 0.954 | locus YGR135W, strain pre9, active compounds read low 0.947 | locus YGR229C, strain SMI1, active compounds read low 0.954 | locus YGR252W, strain gcn5, active compounds read low 1.12 | locus YHR013C, strain ard1, active compounds read low 0.866 | locus YHR027C, strain rpn1, active compounds read low 0.988 | locus YHR030C, strain SLT2, active compounds read low 0.945 and 0.982 | locus YHR079C, strain IRE1 (second series), active compounds read low 0.927 | locus YHR079C, strain IRE1, active compounds read low 0.985 | locus YHR129C, strain ARP1, active compounds read low 0.958 | locus YHR200W, strain rpn10, active compounds read low 0.922 | locus YIL066C, strain RNR3, active compounds read low 0.955 | locus YIL073C, strain SPO22, active compounds read low 0.906 | locus YIR030C, strain dcg1, active compounds read low 0.945 | locus YJL092W, strain hpr5, active compounds read low 0.95 | locus YJL095W, strain BCK1 (second series), active compounds read low 0.931 | locus YJL095W, strain BCK1, active compounds read low 0.871 and 0.984 | locus YJL115W, strain asf1, active compounds read low 1.01 | locus YJL134W, strain LCB3, active compounds read low 0.955 | locus YJL154C, strain vps35, active compounds read low 0.982 | locus YJL164C, strain tpk1, active compounds read low 0.925 | locus YJL168C, strain set2, active compounds read low 0.943 | locus YJL187C, strain SWE1 (second series), active compounds read low 0.959 | locus YJR043C, strain POL32, active compounds read low 0.965 | locus YJR066W, strain TOR1, active compounds read low 0.939
active: locus YBR009C, strain hhf1, active compounds read low 0.831 | locus YCL016C, strain dcc1, active compounds read low 0.898 | locus YCL029C, strain bik1, active compounds read low 0.906 | locus YCL061C, strain MRC1, active compounds read low 0.894 | locus YDR137W, strain rgp1, active compounds read low 0.606 | locus YDR159W, strain sac3, active compounds read low 0.703 | locus YDR392W, strain spt3, active compounds read low 0.295 | locus YER155C, strain BEM2 (second series), active compounds read low 0.306 | locus YER167W, strain BCK2, active compounds read low 0.84 | locus YGL240W, strain doc1, active compounds read low 0.774 | locus YHR094C, strain hxt1, active compounds read low 0.923 | locus YHR142W, strain chs7, active compounds read low 0.805 | locus YIL125W, strain kgd1, active compounds read low 0.906 | locus YJL129C, strain trk1, active compounds read low 0.783 | locus YJL166W, strain qcr8, active compounds read low 0.728

Reference: PubChem BioAssay AID1159580 (chemical genetic matrix, 2015)
